# Reference: paper PMC8384837, “Expanding the binding specificity for RNA recognition by a PUF domain”
# Numbering of substitutions follows the chain as printed.
# Tests used:
# Assay in all cases: yeast three-hybrid, YBZ-1, SC-Leu-His + 0.5 mM 3-AT, 4 days
# Settings in all cases: tags: N-Gal4 AD-HA kept; label: inside an RPR1-promoter hybrid RNA with tandem MS2 sites; ssRNA
# [1] = biological target: PUM1 PUF domain R7-LFD (Homo sapiens, UniProt Q14671 828-1176, S1079L;N1080F;E1083D)
# In short: (§1)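 Matching RNA elements and Pumilio-1 PUF domain libraries, randomized at the three base-contacting residues of every repeat, were co-expressed from a centromeric plasmid in strain YBZ-1 (LexA–MS2 coat fusion, HIS3 reporter). The repeat regions were PCR-amplified and Illumina-sequenced from cells grown four days on SC-Leu (input) or SC-Leu-His + 0.5 mM 3-AT (selection). The interaction score is the log change in variant frequency from input to selection. It is computed in log2, with a pseudocount of 1 for absent variants.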
# [2] = biological target: PUM1 PUF domain R5-WGF (Homo sapiens, UniProt Q14671 828-1176, C1007W;R1008G;Q1011F)
# In short: as §1
# [3] = biological target: PUM1 PUF domain R5-DME (Homo sapiens, UniProt Q14671 828-1176, C1007D;R1008M;Q1011E)
# In short: as §1
# [4] = biological target: T1, PUM1 PUF domain R6-WWA (Homo sapiens, UniProt Q14671 828-1176, N1043W;Y1044W;Q1047A)
# T1 sequence: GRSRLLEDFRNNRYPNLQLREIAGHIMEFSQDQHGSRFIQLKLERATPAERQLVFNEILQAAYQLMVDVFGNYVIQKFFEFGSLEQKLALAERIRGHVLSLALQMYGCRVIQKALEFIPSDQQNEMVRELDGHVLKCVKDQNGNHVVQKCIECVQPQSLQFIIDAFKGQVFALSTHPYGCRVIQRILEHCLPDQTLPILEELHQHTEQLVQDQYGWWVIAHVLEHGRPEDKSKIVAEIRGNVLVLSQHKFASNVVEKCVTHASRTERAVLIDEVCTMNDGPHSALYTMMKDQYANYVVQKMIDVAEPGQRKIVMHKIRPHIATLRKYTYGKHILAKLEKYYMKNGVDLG
# In short: as §1
# [5] = biological target: T2, PUM1 PUF domain R6-LFT (Homo sapiens, UniProt Q14671 828-1176, N1043L;Y1044F;Q1047T)
# T2 sequence: T1 sequence with W216L, W217F, A220T
# In short: as §1
# [6] = biological target: PUM1 PUF domain R5-DWM (Homo sapiens, UniProt Q14671 828-1176, C1007D;R1008W;Q1011M)
# In short: as §1
# [7] = biological target: PUM1 PUF domain R8-RWH (Homo sapiens, UniProt Q14671 828-1176, N1122R;Y1123W;Q1126H)
# In short: as §1
# [8] = biological target: PUM1 PUF domain R4-CRV (Homo sapiens, UniProt Q14671 828-1176, N971C;H972R;Q975V)
# In short: as §1
# [9] = biological target: PUM1 PUF domain R4-DYL (Homo sapiens, UniProt Q14671 828-1176, N971D;H972Y;Q975L)
# In short: as §1
# [10] = biological target: PUM1 PUF domain R8-KFT (Homo sapiens, UniProt Q14671 828-1176, N1122K;Y1123F;Q1126T)
# In short: as §1
# [11] = biological target: T3, PUM1 PUF domain R6-FYA (Homo sapiens, UniProt Q14671 828-1176, N1043F;Q1047A)
# T3 sequence: T1 sequence with W216F, W217Y
# In short: as §1
# [12] = biological target: PUM1 PUF domain R3-GHH (Homo sapiens, UniProt Q14671 828-1176, C935G;R936H;Q939H)
# In short: as §1
# [13] = biological target: PUM1 PUF domain R3-VYY (Homo sapiens, UniProt Q14671 828-1176, C935V;R936Y;Q939Y)
# In short: as §1
# [14] = biological target: PUM1 PUF domain R3-QPG (Homo sapiens, UniProt Q14671 828-1176, C935Q;R936P;Q939G)
# In short: as §1
# [15] = biological target: PUM1 PUF domain R3-RIC (Homo sapiens, UniProt Q14671 828-1176, C935R;R936I;Q939C)
# In short: as §1
# [16] = biological target: PUM1 PUF domain R4-DHN (Homo sapiens, UniProt Q14671 828-1176, N971D;Q975N)
# In short: as §1
# [17] = biological target: PUM1 PUF domain R4-WGD (Homo sapiens, UniProt Q14671 828-1176, N971W;H972G;Q975D)
# In short: as §1
# [18] = biological target: PUM1 PUF domain R5-QCR (Homo sapiens, UniProt Q14671 828-1176, C1007Q;R1008C;Q1011R)
# In short: as §1
# [19] = biological target: PUM1 PUF domain R5-DHS (Homo sapiens, UniProt Q14671 828-1176, C1007D;R1008H;Q1011S)
# In short: as §1
sequence,measurement,setting,value
GGCUAGAACUAGUGGAUCCCCCGGCGCCCGGCGGCUCGAGCCCGGGUAAGUUUAAAUAGUCUGCAUGCCGCCGGGCGCCAUGCCUGCAGGUCGACUCUAGAAAACAUG,binding signal,[1],2.92 log2 enrichment (interaction score)
GGCUAGAACUAGUGGAUCCCCCGGCGCCCGGCGGCUCGAGCCCGGGUAAGUGUGAAUAGUCUGCAUGCCGCCGGGCGCCAUGCCUGCAGGUCGACUCUAGAAAACAUG,binding signal,[2],4.79 log2 enrichment (interaction score)
same,binding signal,[3],2.8 log2 enrichment (interaction score)
GGCUAGAACUAGUGGAUCCCCCGGCGCCCGGCGGCUCGAGCCCGGGUAAGUGAAAAUAGUCUGCAUGCCGCCGGGCGCCAUGCCUGCAGGUCGACUCUAGAAAACAUG,binding signal,[4],2.47 log2 enrichment (interaction score)
same,binding signal,[5],6.33 log2 enrichment (interaction score)
GGCUAGAACUAGUGGAUCCCCCGGCGCCCGGCGGCUCGAGCCCGGGUAAGUGUAAAUAGUCUGCAUGCCGCCGGGCGCCAUGCCUGCAGGUCGACUCUAGAAAACAUG,binding signal,[4],4.79 log2 enrichment (interaction score)
same,binding signal,[6],2.57 log2 enrichment (interaction score)
same,binding signal,[7],4.7 log2 enrichment (interaction score)
same,binding signal,[8],2.54 log2 enrichment (interaction score)
same,binding signal,[9],6.7 log2 enrichment (interaction score)
same,binding signal,[10],4.46 log2 enrichment (interaction score)
same,binding signal,[11],4.17 log2 enrichment (interaction score)
same,binding signal,[12],3.86 log2 enrichment (interaction score)
GGCUAGAACUAGUGGAUCCCCCGGCGCCCGGCGGCUCGAGCCCGGGUAAGUGUAAUUAGUCUGCAUGCCGCCGGGCGCCAUGCCUGCAGGUCGACUCUAGAAAACAUG,binding signal,[13],5.47 log2 enrichment (interaction score)
same,binding signal,[14],3.7 log2 enrichment (interaction score)
same,binding signal,[15],3.78 log2 enrichment (interaction score)
GGCUAGAACUAGUGGAUCCCCCGGCGCCCGGCGGCUCGAGCCCGGGUAAGUGUAUAUAGUCUGCAUGCCGCCGGGCGCCAUGCCUGCAGGUCGACUCUAGAAAACAUG,binding signal,[16],4.74 log2 enrichment (interaction score)
same,binding signal,[17],4.21 log2 enrichment (interaction score)
GGCUAGAACUAGUGGAUCCCCCGGCGCCCGGCGGCUCGAGCCCGGGUAAGUGUACAUAGUCUGCAUGCCGCCGGGCGCCAUGCCUGCAGGUCGACUCUAGAAAACAUG,binding signal,[16],2.6 log2 enrichment (interaction score)
GGCUAGAACUAGUGGAUCCCCCGGCGCCCGGCGGCUCGAGCCCGGGUAAGUGUUAAUAGUCUGCAUGCCGCCGGGCGCCAUGCCUGCAGGUCGACUCUAGAAAACAUG,binding signal,[18],3.91 log2 enrichment (interaction score)
same,binding signal,[19],4.63 log2 enrichment (interaction score)
GGCUAGAACUAGUGGAUCCCCCGGCGCCCGGCGGCUCGAGCCCGGGUAAGUGUCAAUAGUCUGCAUGCCGCCGGGCGCCAUGCCUGCAGGUCGACUCUAGAAAACAUG,binding signal,[18],4.97 log2 enrichment (interaction score)
GGCUAGAACUAGUGGAUCCCCCGGCGCCCGGCGGCUCGAGCCCGGGUAAGCGUAAAUAGUCUGCAUGCCGCCGGGCGCCAUGCCUGCAGGUCGACUCUAGAAAACAUG,binding signal,[7],5.97 log2 enrichment (interaction score)
